Source: PubChem BioAssay (NCATS)
Several values for one entry are separate records, joined by “and”; a condition that tells them apart may be missing. Equal values may be shown once. Inconclusive results are not listed. Activity calls are given as the source filed them. Calls come from the whole dose curve.

Assay: qHTS Assay for Lipid Storage Modulators (AID 1519); for activity change, negative = inhibition: % is set by controls: 0 for no effect and ±100 for the full control effect
Conditions: Drosophila S3 cells, BODIPY lipid droplet/cell ratio, laser cytometry, cells loaded with oleic acid
From the text: NIH Molecular Libraries Probe Production Centers Network [MLPCN]
NIH Chemical Genomics Center [NCGC]
Assay Submitter (PI): Beller, Mathias; Max-Planck-Institut fur Biophysikalische Chemie
NCGC Assay Overview: Storing lipids as a reservoir for energy or the anabolism of elementary metabolites is a common feature of probably all cells and is conserved from bacteria to humans. The universal cellular lipid storage organelle is the so-called lipid storage droplet (LD). Although ubiquitous, LDs share a simple structure composed of a hydrophobic core that harbors the storage lipids, which is shielded by a droplet-specific phospholipid monolayer to which proteins are attached. The current model of LD biogenesis involves an incorporation of the lipid core into the membrane leaflets of the endoplasmic reticulum (ER) followed by a subsequent budding-like maturation of a LD, which ultimately pinches off. Once released, LD volume can increase by localized lipogenesis or fusion of existing droplets. Storage lipids are re-mobilized enzymatically by lipase activity. Lipase regulation in the adipocyte is heavily studied and involves multiple components including catecholamine signaling, the LD-associated proteins Perilipin and comparative gene identification-58 (CGI-58) and at least two lipases named hormone sensitive lipase (HSL) and adipocyte triglyceride lipase (ATGL). LD regulation outside of the adipocyte is poorly understood and only few components are known. However, there is an urgent need to learn more about ectopic fat depots as mislocalized storage of lipids, for example in the liver or muscle, is an eminent health problem associated with insulin resistance or the metabolic syndrome. We developed a laser-scanning cytometer assay to enable 1,536-well screening and combined the results of the small molecules screen with an RNAi database based on lipid storage.
NCGC Assay Protocol Summary:
We dispensed 4 uL of cells at 1.25 x 10^6 cells/mL into LoBase Aurora COC 1,536-well plates (black walled, clear bottom) with a bottle-valve solenoid-based dispenser (Aurora) to obtain 5,000 cells/well. Triacsin C (Sigma-Aldrich T-4540), an inhibitor of long-chain fatty acyl CoA synthetase that blocks synthesis of triglycerides, was used as a positive control for lipid under-storage. A total of 23 nL of compound solution of different concentrations were transferred to the assay plates using a Kalypsys pin tool equipped with a 1,536-pin array containing 10-nL slotted pins (FP1S10, 0.457-mm diameter, 50.8 mm long; V&P Scientific). One microliter of oleic acid (400 uM) was added, and the plate was lidded with stainless steel rubber gasket lined lids containing pinholes. […] Fluorescence was detected by excitation of the fluorophores with a 488-nm laser on an Acumen Explorer (TTP Lab Tech). The total intensity in channel 1 (500-530 nm) reflected lipid droplet accumulation. […] The ratio of the total intensity in PMT channel 1 over total intensity of channel 3 was also calculated. Percent activity was computed relative to an internal control (100% inhibited lipid droplet deposition due to the presence of 20 uM Triacsin C), which was added to 32 wells/plate.

[1] = measured here: cell count channel max response
[2] = measured here: lipid channel max response

SMILES	activity change, negative = inhibition (at 25.7 µM (top of the series))	max response [1]	max response [2]	activity change, negative = inhibition (at 57.5 µM (top of the series))
c1ccc2[nH]c(-c3cscn3)nc2c1	0.183% (inactive)	-11.6%	-10.4%	–
Cc1c(OCC(F)(F)F)ccnc1CS(=O)c1nc2ccccc2[nH]1 (stereo unspecified)	-2.59% (inactive)	-16.9% and 6.05%	-17.5% and 9.62%	0.201% (inactive)
O=C(O)c1cccnc1Nc1cccc(C(F)(F)F)c1	2.12% (inactive)	-6.57% and 55.9%	-3.91% and 60.1%	2.96% (inactive)
Oc1ccc(OCc2ccccc2)cc1	-0.0547% (inactive)	-20%	-20.9%	–
CCC1=C(C)CN(C(=O)NCCc2ccc(S(=O)(=O)NC(=O)NC3CCC(C)CC3)cc2)C1=O (stereo unspecified)	-0.769% (inactive)	-5.01%	-5.89%	–
Cc1cc(O)c2c(c1)C(=O)c1cc(O)cc(O)c1C2=O	–	55.1% and -15.9%	55.2% and -8.66%	-0.138% (inactive) and 5.28% (inactive)
Cc1cc2c(s1)Nc1ccccc1N=C2N1CCN(C)CC1	–	-2.56%	9.09%	13.5% (inactive)
O=c1oc2cc(O)ccc2s1	–	14.5%	23.2%	5.97% (inactive)
CCCOc1ccc2nc(NC(=O)OC)[nH]c2c1	–	3.19%	11.6%	5.26% (inactive)
NCCCCNCCCN	–	7.14%	8.54%	0.755% (inactive)
O=C1NC(=O)C(c2ccccc2[N+](=O)[O-])=C1Nc1ccc(O)c(Cl)c1	–	-38.3%	-39.8%	-0.486% (inactive)
Cc1ccc(S(=O)(=O)NC(=O)NN2CC3CCCC3C2)cc1 (stereo unspecified)	–	7.98% and 20.6%	13.4% and 23.5%	1.76% (inactive) and 2.62% (inactive)
O=c1c(O)c(-c2ccc(O)cc2O)oc2cc(O)cc(O)c12	–	2.76%	19%	13.5% (inactive)
